According to PubChem BioAssay (NCATS):
Several values for one entry are separate records, joined by “and”; a condition that tells them apart may be missing. Equal entries are not always repeated. Activity calls are given as the source filed them. The call rests on the fitted dose curve.

Biological target: Glucocorticoid receptor (Homo sapiens) (UniProt P04150)
Test: GR-EFC Redistribution (AID 451)
Conditions: CHO-K1 GR-EFC translocation, beta-gal luminescence, 2 h
How it was run: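 CHO-K1 cells stably expressing nuclear-localized β-gal enzyme acceptor and GR fused C-terminally to the enzyme donor fragment; ligand-driven nuclear translocation restores β-gal by complementation. Compounds titrated up to 46 uM final, 2 h at 37 °C; luminescence read.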
Potency means the concentration at half of the fitted maximal effect.

Glucocorticoid receptor (Homo sapiens), sequence (P04150 whole entry, looked up): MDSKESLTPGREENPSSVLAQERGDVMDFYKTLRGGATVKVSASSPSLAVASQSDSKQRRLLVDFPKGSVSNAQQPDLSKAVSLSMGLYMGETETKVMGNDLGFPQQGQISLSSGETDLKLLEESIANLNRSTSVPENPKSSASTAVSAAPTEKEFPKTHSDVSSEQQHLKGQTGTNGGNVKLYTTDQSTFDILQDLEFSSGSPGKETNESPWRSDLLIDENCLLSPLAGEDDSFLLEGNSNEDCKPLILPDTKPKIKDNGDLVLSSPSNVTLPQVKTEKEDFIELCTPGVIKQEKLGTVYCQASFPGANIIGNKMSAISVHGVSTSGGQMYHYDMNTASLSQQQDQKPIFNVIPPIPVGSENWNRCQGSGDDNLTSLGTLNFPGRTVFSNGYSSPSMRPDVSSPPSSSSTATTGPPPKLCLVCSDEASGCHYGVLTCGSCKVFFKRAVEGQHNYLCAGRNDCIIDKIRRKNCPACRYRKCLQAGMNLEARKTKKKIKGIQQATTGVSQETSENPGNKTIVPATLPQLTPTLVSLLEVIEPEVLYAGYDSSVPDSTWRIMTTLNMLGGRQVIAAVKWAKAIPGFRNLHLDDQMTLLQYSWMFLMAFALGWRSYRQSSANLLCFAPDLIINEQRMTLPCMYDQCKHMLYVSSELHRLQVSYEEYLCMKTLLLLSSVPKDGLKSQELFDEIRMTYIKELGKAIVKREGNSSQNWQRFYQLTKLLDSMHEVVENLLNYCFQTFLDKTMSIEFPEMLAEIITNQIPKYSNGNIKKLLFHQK

Compound	Potency
CCOC(=O)C1=C(C)NC(=S)NC1c1cccc(O)c1 (centres undefined)	> 46 µM (inactive)
COc1cc2c(cc1OC)[C@@H]1C(=O)c3ccc4c(c3O[C@@H]1CO2)C=CC(C)(C)O4	> 46 µM (inactive)
O=c1c(O)c(-c2ccc(O)c(O)c2)oc2cc(O)ccc12	> 46 µM (inactive)
COc1cc2ncnc(Nc3cccc(Br)c3)c2cc1OC	> 46 µM (inactive)
Nc1nc2c(c(=O)[nH]1)N(C=O)[C@H](CNc1ccc(C(=O)N[C@@H](CCC(=O)O)C(=O)O)cc1)CN2	> 20.6 µM (inactive)
CN(N=O)C(=O)N[C@H]1C(O)OC(CO)[C@@H](O)[C@H]1O (some centres undefined)	> 46 µM (inactive)
c1coc(CNc2ncnc3nc[nH]c23)c1	> 20.6 µM (inactive) and > 46 µM (inactive)
COc1cc2c(cc1O)CCC1C2CC[C@@]2(C)C1CC[C@@H]2O (some centres undefined)	> 46 µM (inactive)
O=C(O)C=Cc1ccc(Cn2ccnc2)cc1	> 46 µM (inactive)
COc1ccc([C@@H]2CNC(=O)C2)cc1OC1CCCC1	> 46 µM (inactive) and > 20.6 µM (inactive)
COc1ccc2c(c1OC)C(=O)OC2[C@H]1c2c(cc3c(c2OC)OCO3)CCN1C (some centres undefined)	> 46 µM (inactive) and > 20.6 µM (inactive)
CC(Oc1ccc(O)cc1)(P(=O)(O)O)P(=O)(O)O	> 46 µM (inactive)
CN(C)CC[C@H](c1ccc(Cl)cc1)c1ccccn1	> 46 µM (inactive) and > 20.6 µM (inactive)
CC(C)[C@H](CO)Nc1nc(Nc2cccc(Cl)c2)c2ncn(C(C)C)c2n1	> 46 µM (inactive)
